Paper PMC12136788
Changes are numbered by the printed parent chain. The full ranking holds about 5,800 sequences; the median of “enrichment r” is about 0.54, and the highest 2% start at about 16. This excerpt belongs to a sample that is enriched for the highest values.

B1: chr18:3457781:3457936:+|CDS|ENSG00000177426|unk|total|mutant (ssRNA)
RNA: GGGAGUUCUACAGUCCGACGAUCCAACACUCCUCCCCCUACUCCACCGGACCUCAACCAGGACUUCAGUGGAUUUCAGCUUCCCGUGGAUGUUGCACUCAAACGGGCUGCAGAGAUGGAGCUUCAGGCAAAACUUACAGCUUACAACAGAGGAUUGAGCAUCA
B2: chr8:88032264:88032379:-|3pUTR|ENSG00000156103|unk|FALSE|bound_elsewhere (ssRNA)
RNA: GGGAGUUCUACAGUCCGACGAUCACUCCUUAUAAUGUUGCGUCAUUAAAGGUCAAGGGGUCAUGCUAUUAAUCUCAUUGCUAUAGACCAUUAACAUGACUGAACUUUUCCACAAAGUACUUAUGUUUACAAUGCUAUAACCCUCAACAGAGGAUUGAGCAUCA
B3: ENSG00000150457:stop:overlap|stop_codon|ENSG00000150457|stop_codon|NA|stop_codon (ssRNA)
RNA: GGGAGUUCUACAGUCCGACGAUCCAGAUUUAGAAAGCUCUGAUCUGGUGGAUCAGACUGAAGGCUGCCAGCCUGUGUACGUGUAGAUGGGGGCCAGGCACCCCCACCACUCGCUGCCUCCCAGGUCAGGGUCCCGGAGCCGGUCAACAGAGGAUUGAGCAUCA
B4: chr11:118657315:118658441:-|three_prime_utr|ENSG00000118094|control|control|control (ssRNA)
RNA: GGGAGUUCUACAGUCCGACGAUCCCUCCCAGCCUGUCCUCAGAGCGAAGUGGAGGGCAGGGUCACGACCUGGAGGUCAUGGGUAGGGGCCUAGCUCCCUCCUGGAACCUUGAAUAGGGUGGAAAUCCUGCUCUGGAGGGAAGACAACAGAGGAUUGAGCAUCA
B5: chr1:156742365:156742464:-|3pUTR|ENSG00000143321|msi1_unk|total|mutant (ssRNA)
RNA: GGGAGUUCUACAGUCCGACGAUCAUUUCUGAGGUGCACUGGGAGGCUCCCCUUCUAUUUGGGGCUUGAUGACUUUCUUUUUGCCGCUGGGGCUUUGAUGUUCCUUCCAGUGUCAUUUCUCAUCCACAUACCCUGACCUGGCCCCAACAGAGGAUUGAGCAUCA
B6: chr8:30843048:30843149:-|CDS|ENSG00000133863|unk|FALSE|unique (ssRNA)
RNA: GGGAGUUCUACAGUCCGACGAUCGGAUACUAUAAUUGCUUCCAGAAAGUCAGAUCAUCCAAUAAACGAAGCAACAAUUAGCAUAGAAAAUUCUAAAUUUAACAGUAAUUUGCUUGCACACCCAGAUAUUUGUUGUAUUAGUGACAACAGAGGAUUGAGCAUCA
B7: chr3:44647099:44647200:+|3pUTR|ENSG00000186448|msi1|FALSE|unique (ssRNA)
RNA: GGGAGUUCUACAGUCCGACGAUCAUUUGUAUGUAAACUACAUAAAGAACUUUCCAAAUUUAACAGUAAUAAGUAAAUACAAUUAGAAAAUAAGCAAAAGACAGACAUUUCACUGAAGUAUAGAUAGCAAAUAAGCAAAUGAAACAACAGAGGAUUGAGCAUCA
B8: chrX:41141081:41141111:+|CDS|ENSG00000124486|msi1_unk|total|mutant (ssRNA)
RNA: GGGAGUUCUACAGUCCGACGAUCCACUCUUCAUACAGUGAAAAAGUACUUUCUUCCAAUAACCGAAAUGGUUCCACAGUUUUCCGAAAACUUAACUGAUGAAGAACUGAAAAAAGAAGCAAAGAAUGAAGCCAAAAAUGAUGCCAACAGAGGAUUGAGCAUCA
B9: chr12:125025615:125025697:+|3pUTR|ENSG00000184992|msi1_unk|FALSE|overlapping (ssRNA)
RNA: GGGAGUUCUACAGUCCGACGAUCGGACACAUUCCCAGAAGAGCGGAAAGAUCAUUGACGUGGAACUACACACGAAGUGUAAUUAGUGGGGGAAAAAAUAUUUUUUAAACAAAGGAUAUAACCAUAUUUAGUUGUACAGUAAGACAACAGAGGAUUGAGCAUCA
B10: chr3:44647099:44647200:+|3pUTR|ENSG00000186448|msi1|total|mutant (ssRNA)
RNA: B7 RNA with U83C, A84C, U120C, A121C, U124C, A125C
B11: ENSG00000067715:stop:overlap|stop_codon|ENSG00000067715|stop_codon|NA|stop_codon (ssRNA)
RNA: GGGAGUUCUACAGUCCGACGAUCAGGAGAAGUUUAUGAAUGAGUUGCAUAAAAUUCCAUUUCAAAGGAAAGAGAGUACCAAUUAGACAAGGGAAGAAGAUGAGAGACUGCCUGAACAGCAUCACUUUUGUAAACUGAGAGUUCCAACAGAGGAUUGAGCAUCA
B12: chr8:30843048:30843149:-|CDS|ENSG00000133863|unk|total|mutant (ssRNA)
RNA: B6 RNA with U78C, A79C, U83C, A84C, U138C, A139C
B13: chr11:85958428:85958534:-|3pUTR|ENSG00000073921|unk|FALSE|unique (ssRNA)
RNA: GGGAGUUCUACAGUCCGACGAUCAGAAACAAUAACUGAAAUUAACUUUUCUUUUUUUAAAAAAAAUUAUAUUCAGUUUGCAGUAGACAUUCCUUAAGUAUUUGUAUUUAUUUAUGAUUAUCAAUUUUACAUAACAUUAAUAUUCAACAGAGGAUUGAGCAUCA
B14: chr19:34227675:34227687:+|3pUTR|ENSG00000257103|msi1_unk|total|mutant (ssRNA)
RNA: GGGAGUUCUACAGUCCGACGAUCUUAAAACAUGAGCAUUAAAUAUAUUUGGAACCGCAGAAGGUUAAGUAAUUUCUUAUGUACCGUUAAACUAAAGCAGUACUUCAGUGGGACUUAACAAGUAUUUUUUCAUCACUGAAAGGUCAACAGAGGAUUGAGCAUCA
B15: chr11:214995:215097:+|3pUTR|ENSG00000177963|unk|total|mutant (ssRNA)
RNA: GGGAGUUCUACAGUCCGACGAUCCCUCCUUCCUACUGGUUCCGACUACACUUACAACAAGGAAAAUGCCCCUCGUGUGACCACCGAUUGAGAUUUAUACCACAUACCACACACCGCCACAGAAACAUCAUCUUGAAAUAAAGACAACAGAGGAUUGAGCAUCA
B16: chr5:157162449:157163658:-|CDS|ENSG00000170613|control|control|control (ssRNA)
RNA: GGGAGUUCUACAGUCCGACGAUCGGUCACAUCACAUGACAGAGAGGUAGAUAUCGUGGCUAAGAUGGUGGAGAAGCAAAACAUAGAGGCCAAAGUGGAGAAAGCCCAGGGUGGCCAGGAGCUGGAGAUGAUCAGUGGCACUAUCAACAGAGGAUUGAGCAUCA
B17: chr1:234405902:234406099:-|CDS|ENSG00000059588|control|control|control (ssRNA)
RNA: GGGAGUUCUACAGUCCGACGAUCCCUUAUAGUUGUGCUGCAGUGGUGUUUCAAUCACAAUUUUAGUGUUCGACUGUAUGCUUUAGUUGCUCUUAAGAAACUCUGGACUGUGUGUAAAGUGUUAAGUGUUGAAGAAUUUGAUGCCAACAGAGGAUUGAGCAUCA
B18: chr6:136278143:136278257:-|CDS|ENSG00000029363|unk|total|mutant (ssRNA)
RNA: GGGAGUUCUACAGUCCGACGAUCACAUCCGGUGAUAUUUGGCCUGGCCUUUCAGCUUAUGAUAACCGUCCCCGAUCACCCCACCGUCCUUCACCUAUUGCUACACCACCCCGUCAGAGUUCAUCUUGCUCUGAUGCUCCCAUGCAACAGAGGAUUGAGCAUCA
B19: chr1:15430058:15430159:+|3pUTR|ENSG00000142634|msi1|FALSE|unique (ssRNA)
RNA: GGGAGUUCUACAGUCCGACGAUCCCUGGAAGCUACGCGGACUUGCAGAGGUUUUAUUUUUUGGCCUUAGAAUCUGCAGAAAUUAGGAGGCACCGAGCCCAGCGCAGCAGCCUCGGACCCGGAUUGCGUUUGCCUUAGCGGAUACAACAGAGGAUUGAGCAUCA
B20: ENSG00000070961:be:win_4001|3pUTR|ENSG00000070961|bound_else_gene|NA|bound_elsewhere_windowed (ssRNA)
RNA: GGGAGUUCUACAGUCCGACGAUCAGUAAAACUGGGCAAGACAAAGAGCCCUGGAUCGUUGAAUUGAUAGUUUAAUUUCUGCUGUUGGCUGUUAAUAAUUUGGAUUAUUUAUGUUUAUAAAUGAUACAGAUCUGUUUACAAGGUCAACAGAGGAUUGAGCAUCA
B21: ENSG00000005810:stop:overlap|stop_codon|ENSG00000005810|stop_codon|NA|stop_codon (ssRNA)
RNA: GGGAGUUCUACAGUCCGACGAUCCACCCACUGGGGAAGAGUUUGCUCUGGGAUGUGGAGUGUGCAGAAAUGCCCACACUUUUUAGAACACGCAGAUCCUUUGUCUACAGAGAGAAAAAUUGCCUUCAUCCCCCAAGAGGAUGCCAACAGAGGAUUGAGCAUCA
B22: chr2:105361111:105361195:-|3pUTR|ENSG00000115641|msi1_unk|total|mutant (ssRNA)
RNA: GGGAGUUCUACAGUCCGACGAUCCUUUCUCACCCAGGCAAUCUUGCCUUCUGGUUUCUUCCAGCCACAUUGAGACUUUCUUCCCGUGCUUUUCAGUGAUACUCACGUUUGCUUAAACCCUUCCGUGCUUUGUGACCGUUCAGUCAACAGAGGAUUGAGCAUCA

target: MSI1 full-length (mouse, UniProt Q61474 1-362); experiment: nsRBNS (natural sequence RNA bind-n-seq); RBNS binding buffer (assumed for nsRBNS): 25 mM Tris pH 7.5, 150 mM KCl, 3 mM MgCl2, 0.01% Triton X-100, 500 ug/ml BSA, 20 U/ml SUPERase-In, 4 C; UNK is unkempt and MSI1 is Musashi-1; names of the RNAs are library labels; protein concentration not given here; high values mean tight binding
Sequence (Q61474 whole entry): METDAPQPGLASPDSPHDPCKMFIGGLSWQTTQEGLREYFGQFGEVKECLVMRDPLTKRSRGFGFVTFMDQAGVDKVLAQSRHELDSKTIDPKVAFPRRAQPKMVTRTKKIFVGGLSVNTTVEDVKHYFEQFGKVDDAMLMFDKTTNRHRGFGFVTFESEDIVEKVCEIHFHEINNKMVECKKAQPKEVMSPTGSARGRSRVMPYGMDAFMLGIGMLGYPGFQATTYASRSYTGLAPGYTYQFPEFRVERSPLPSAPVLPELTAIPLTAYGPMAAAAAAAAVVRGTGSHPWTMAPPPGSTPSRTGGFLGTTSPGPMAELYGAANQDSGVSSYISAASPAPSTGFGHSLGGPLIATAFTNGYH

| Binder | binding signal |
| --- | --- |
| B1 | 0.52 enrichment R |
| B2 | 0.72 enrichment R |
| B3 | 0.418 enrichment R |
| B4 | 0.327 enrichment R |
| B5 | 0.353 enrichment R |
| B6 | 29.7 enrichment R |
| B7 | 129 enrichment R |
| B8 | 0.267 enrichment R |
| B9 | 3.62 enrichment R |
| B10 | 19.7 enrichment R |
| B11 | 0.457 enrichment R |
| B12 | 1.28 enrichment R |
| B13 | 4.67 enrichment R |
| B14 | 1.31 enrichment R |
| B15 | 0.839 enrichment R |
| B16 | 0.709 enrichment R |
| B17 | 0.964 enrichment R |
| B18 | 0.739 enrichment R |
| B19 | 0.989 enrichment R |
| B20 | 0.47 enrichment R |
| B21 | 0.439 enrichment R |
| B22 | 0.426 enrichment R |
